MEKK2 WT-MEK5: modulators of MEK5 binding to wildtype MEKK2, primary screen, biochemical, multiplex bead flow cytometry, Alexa488-MEK5; Mitogen-activated protein kinase kinase kinase 2 (Homo sapiens), Q9Y2U5; Alexa488-MEK5 binding to MEKK2 WT; actives lie on both sides; binding response (% of control), % at 10 µM; 290,000 compounds, 1.1% hits; AID 1531, 2009; in the data active = binding response below about 67% or above about 130%
DNA FID counter: compounds displacing fluorescent DNA intercalator, primary screen, artefact control for HCV NS3 helicase inhibitor project, biochemical, FID fluorescence; 290,000 compounds, 0.17% hits; DNA fluorescent intercalator displacement; inhibition, % at 7.9 µM; in the data active = inhibition above about 37%;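 also: higher means more ethidium bromide displaced from hairpin DNA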
MEKK2mut PB1 HTS: MEK5 binding signal on mutant MEKK2 PB1, primary screen, biochemical, multiplex bead flow cytometry, Alexa488-MEK5; Alexa488-MEK5 binding to MEKK2 mutant; 290,000 compounds, 0.35% hits; percent response, % at 10 µM; in the data active = percent response above about 24%, passing the limit was not always enough
MEKK3 PB1 HTS: modulators of MEKK3-MEK5 PB1 binding, primary screen, biochemical, wildtype MEKK3, multiplex bead flow cytometry, Alexa488-MEK5 | bead-based flow cytometry, Alexa488-MEK5 binding to MEKK3; actives lie on both sides; 0 = blocked by unlabeled MEK5, 100 = vehicle | binding response (% of control), % at 10 µM | 290,000 compounds, 1.4% hits;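 active = binding response more than 3 SD above or below the average of its plate-row segment, actives on both sides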;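 also: Alexa488 bead fluorescence after subtracting the streptavidin-only scavenger bead signal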
dFosB activator: activators of delta FosB homodimer, primary screen, biochemical, fluorescence polarization, TAMRA-CDK5 oligo, single point | Protein FosB (Mus musculus), P13346 | purified delta FosB; percent of positive-control signal above neutral wells | activation, % at 25 µM | 340,000 compounds, 0.99% hits | AID 493131, 2011;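 active = mean activation above about 17%, with every replicate also reaching it, limit read from the data, passing the limit was not always enough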
Target sequence (P13346 whole entry, looked up): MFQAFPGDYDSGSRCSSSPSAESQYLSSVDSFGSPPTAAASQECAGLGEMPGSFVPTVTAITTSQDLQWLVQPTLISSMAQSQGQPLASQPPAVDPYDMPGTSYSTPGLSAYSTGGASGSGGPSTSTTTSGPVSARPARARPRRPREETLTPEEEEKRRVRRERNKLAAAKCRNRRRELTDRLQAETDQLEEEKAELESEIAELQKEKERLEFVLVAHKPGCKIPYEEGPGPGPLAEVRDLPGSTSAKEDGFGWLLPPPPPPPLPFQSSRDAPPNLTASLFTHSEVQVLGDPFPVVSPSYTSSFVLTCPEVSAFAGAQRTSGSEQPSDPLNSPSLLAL
MEKK2wt confirm: modulators of MEK5 binding to wildtype MEKK2, confirmation, biochemical, single concentration, multiplex bead flow cytometry. 5,900 compounds, 2.4% hits. AID 1892, 2009. shares compounds with MEKK3 PB1 HTS. binding response (% of control), % at 10 µM. Alexa488-MEK5 binding to MEKK2 WT; actives lie on both sides; in the data active = binding response below about 16% or above about 210%; inactive = in between
MEKK2mut-MEK5: mutant MEKK2 PB1-MEK5 binding signal retest – biochemical, single concentration, multiplex bead flow cytometry, confirmation; shares compounds with MEKK3 PB1 HTS; Alexa488-MEK5 binding to MEKK2 mutant; percent response, % at 10 µM; 5,900 compounds, 2% hits; AID 1893, 2009; in the data active = percent response mostly above about 71%, no sharp cut-off; inactive = mostly below about 38%;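 also: higher means compound restores mutant binding toward wildtype level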
MEKK3 confirm: MEKK3 wild-type PB1 binding to MEK5, inhibitors, confirmation, biochemical, bead multiplex flow cytometry, single concentration, wildtype | binding response (% of control), % at 10 µM | Alexa488-MEK5 binding to MEKK3; hits give low values | shares compounds with MEKK3 PB1 HTS | 5,900 compounds, 1.8% hits;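 active = binding response below 72% of control, or above a set upper limit, though filed actives all read lower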;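 also: lower values mean stronger disruption of MEK5 binding to MEKK3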
A number is an active result; – = inactive; · = no result given; [ ] = remark or other dose. The list is not random: actives were taken first. Their share in the collection is about 2.9%.

SMILES | MEKK2 WT-MEK5 | DNA FID counter | MEKK2mut PB1 HTS | MEKK3 PB1 HTS | dFosB activator | MEKK2wt confirm | MEKK2mut-MEK5 | MEKK3 confirm
COc1ccccc1S(=O)(=O)Cc1ccc(C(=O)NCCN2CCCCCC2)o1 | 135 | – | – | – | – | – | – | –
Cc1ccnn1CCC(=O)O | – | – | – | 129.0 | – | – | – | –
O=C(Nc1ccc2nn(-c3ccccc3)nc2c1)c1ccc2c(c1)OCCO2 | – | – | – | – | – | · | · | ·
CCC(C(=O)NC1CCCC1)N(C(=O)Cn1nnc(-c2cccs2)n1)c1cnc2ccccc2c1 (stereo unspecified) | – | – | – | – | – | · | · | ·
O=C1c2cccc3c(N4CCCCC4)ccc(c23)C(=O)N1c1ccccn1 | – | – | – | – | – | · | · | ·
Cc1ccc2nc(N(CCCN(C)C)C(=O)COc3ccc(Cl)cc3)sc2c1 | 180.0 | – | – | – | – | – | – | –
O=C(CC1C(=O)NCCN1CC1CCCCC1)NCCc1ccc(F)cc1 (stereo unspecified) | 139 | – | – | – | – | – | – | –
O=C(CSc1ccc2nnc(-c3ccc(F)cc3)n2n1)N1CCCc2ccccc21 | – | – | – | 134 | – | – | – | –
Nc1nc(SCC(=O)Nc2ccccc2)nc2nc3c(cc12)CCCC3 | – | – | – | – | – | · | · | ·
CCOC(=O)C1(Cc2cccc(F)c2)CCN(Cc2nc(CC)[nH]c2C)CC1 | · | – | – | 71[inhibitor] | – | – | – | –
O=C(c1c(Cl)cccc1Cl)N1CCN(c2ncccn2)CC1 | – | – | – | – | – | · | · | ·
O=C(CSc1ccc(C(F)(F)F)cc1[N+](=O)[O-])Nc1ccc2ccccc2c1 | – | – | – | 194.0 | – | – | – | –
COc1ccc(NS(=O)(=O)c2cccc3cccnc23)cc1 | – | – | – | 72.0[inhibitor] | – | – | – | –
COc1ccc(/C(C)=N\NS(=O)(=O)c2ccccc2)cc1OC | – | – | – | 132 | – | – | – | –
CCOc1ccc2nc(NC3=NC(c4ccc(OC)cc4)CC(=O)N3)nc(C)c2c1 (stereo unspecified) | – | – | – | – | – | · | · | ·
COc1ccc(-c2nnc(SCC(=O)NC3CC3)o2)cc1 | · | · | · | · | – | · | · | ·
Cc1ccc(NC(=O)Cc2ncc(C(F)(F)F)cc2Cl)cc1Cl | – | – | – | – | – | · | · | ·
O=C(NC1CC2CCCC(C1)N2Cc1ccco1)NC12CC3CC(CC(C3)C1)C2 (stereo unspecified) | – | – | – | 132 | – | – | – | –
CC(=O)N1N=C(c2ccccc2)CC1c1ccc(F)cc1 (stereo unspecified) | – | – | – | – | – | · | · | ·
Cc1ccc2cc(CN(Cc3ccco3)C(=O)C3CCCCC3)c(=O)[nH]c2c1C | – | – | – | – | – | · | · | ·
Cc1ccc(NC2CCCN(C(=O)c3cccc(-c4ncc[nH]4)c3)C2)cc1C (stereo unspecified) | – | – | – | – | – | · | · | ·
CCOC(=O)N1CCC(NC(=O)C2=CCN(S(=O)(=O)c3ccc(OC)cc3)CC2)CC1 | – | – | – | 128.0 | – | – | – | –
N=c1n(CCN2CCOCC2)c2ccccc2n1CC(=O)c1cccc([N+](=O)[O-])c1 | 22.0[inhibitor] | – | – | 12.0[inhibitor] | – | – | – | –
COc1ccc(-c2ccc(SCC(=O)N3c4ccccc4CC3C)nn2)cc1OC (stereo unspecified) | – | – | – | 122 | – | – | – | –
CC(C)CNC(=O)NC(=O)COC(=O)c1cc([N+](=O)[O-])ccc1NCc1ccccc1Cl | – | – | – | – | · | · | · | ·
SMILES | MEKK2 WT-MEK5 | DNA FID counter | MEKK2mut PB1 HTS | MEKK3 PB1 HTS | dFosB activator | MEKK2wt confirm | MEKK2mut-MEK5 | MEKK3 confirm
CSc1nc(O)c(N=Nc2ccc(F)cc2F)c(=O)[nH]1 | – | – | – | – | – | · | · | ·
Nc1nonc1C(=O)NCCNCc1ccccc1OCc1ccc(F)cc1 | 153 | – | – | – | – | – | – | –
COc1ccccc1C(=O)C1CCCN(C(=O)c2cccnc2SC)C1 (stereo unspecified) | 632.0 | – | 541.0 | 128.0 | – | – | – | –
CN1CCN(c2ccc(Cl)cc2NC(=O)CCN2C(=O)c3ccccc3C2=O)CC1 | 171.0 | – | – | – | – | – | – | –
COc1ccc(C(=O)NCCCN2CCOCC2)cc1S(=O)(=O)N1CCCc2ccccc21 | – | – | – | – | – | · | · | ·
CSc1nc(C)c(C(=O)Nc2ccccc2)c(-c2ccco2)c1C#N | 16.0[inhibitor] | – | – | 27.0[inhibitor] | – | – | – | –
N=c1n(CC(=O)c2ccc(Br)s2)c2ccccc2n1Cc1ccccc1 | 158.0 | – | – | – | 25.4 | – | – | –
Cc1ccc(NC(=S)N/N=C/c2ccc([N+](=O)[O-])s2)cc1 | 62.0[inhibitor] | – | – | – | – | – | – | –
Fc1ccccc1NC(=S)N1CCN(Cc2ccccc2)CC1 | – | – | – | 139 | – | – | – | –
Cc1ccccc1-c1nn(-c2ccc(F)cc2F)cc1CNCCN(C)C | 150 | – | – | – | – | – | – | –
Cc1ccc(NC(=O)COc2ccccc2)cc1Cl | – | – | – | – | – | · | · | ·
C=CCN1c2ccccc2[C@]23C[C@@H](C(=O)OC)N(C(=O)c4ccco4)C2=NC(C(=O)OC)=C(C(=O)OC)[C@H]13 | 145.0 | · | – | 128.0 | – | – | – | –
CCCN(CCC)CCCNC(=S)Nc1ccc2nc(N3CCN(CC)CC3)cc(C)c2c1 | – | – | – | – | – | · | · | ·
O=C(NCc1ccc(Cl)cc1)NCC(F)(F)F | – | – | – | – | – | · | · | ·
CCN1CCN(CCCN(Cc2ccco2)C(=S)Nc2ccc(Cl)c(C)c2)CC1 | – | – | – | – | – | · | · | ·
O=C(NNC(=S)Nc1cccc(C(F)(F)F)c1)c1ccc(Cl)cc1Cl | – | – | – | 162 | – | – | – | –
COc1cccc(NC(=O)Cn2nnc(C(=O)Nc3ccccc3)c2N)c1 | – | – | – | – | – | · | · | ·
O=C(O)CSCCC(=O)Nc1ccc(F)cc1 | – | – | – | – | – | · | · | ·
